# Records with an inconclusive call do not appear. Active and inactive are the calls of the source. Calls follow the shape of the dose curve; as a rule, active = well fitted curve in the direction sought with a large enough effect; inconclusive = small, poorly fitted or top-dose-only effect, or another doubt; inactive = no such curve, though single readings can be large; an effect the other way counts as inactive or inconclusive.
# Target: Aldehyde dehydrogenase, mitochondrial (Homo sapiens) (UniProt P05091)
# Assay: qHTS for Inhibitors of the Aldehyde Dehydrogenase Family (ALDH2) Primary screen (AID 2061308);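 also: plate controls were vehicle for no effect and reference inhibitor for full effect; nearly all actives have a fitted effect of over 55% in size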
# Details: ALDH2 enzyme inhibition qHTS, 1536-well; series mostly up to 56 µM; activity change, negative = inhibition: at the top concentration
SMILES,"activity change, negative = inhibition",Potency
CC(C)Nc1oc(-c2cccc3ccccc23)nc1C#N,0.14% (inactive),–
O=C(OCC#CCSc1nnc(-c2ccc3ccccc3c2)o1)c1ccc(F)c(F)c1,6.18% (inactive),–
C=C1[C@H]2CC[C@H](C(=O)O)[C@@]23CC[C@H](C3)C1(C)C,10.9% (inactive),–
CCCc1cc(=O)c2ccccc2n1C,-2.65% (inactive),–
CC(C)N1Cc2ccc(Nc3nn4c(=O)c5ccccc5nc4s3)cc2C1,12% (inactive),–
FC(F)(F)c1ccccc1-c1nc(NCC#Cc2cccnc2)c2ccccc2n1,–,inactive
Cc1cc(C)cc(N2CCN(C(=S)Nc3cc(C)cc(C)n3)CC2)c1,5.13% (inactive),–
FC(F)(F)c1ccc(CSc2nc3ncc(Br)cc3[nH]2)cc1,0.983% (inactive),–
COc1ccc(-c2nnc3n2N=C(c2ccccc2OC)CS3)cc1OC,17.2% (inactive),–
Cc1cc(NC(=O)Nc2cccc(-c3ccncc3)n2)ccc1Br,-13.4% (inactive),–
CN(Cc1cccs1)c1ncnc2ccc(-c3ccc4c(c3)OCO4)cc12,17.2% (inactive),–
COC(=O)c1ccc(O)c2ncc(-c3ccc(C(=O)N4CCN(C)CC4)cc3)cc12,14% (inactive),–
Fc1cc(F)cc(Nc2nc(Cl)nc(NC3CCCC3)n2)c1,1.72% (inactive),–
CCCCC1CCC(C(=O)Nc2ccc(S(=O)(=O)Nc3cc(C)on3)cc2)CC1 (stereo not given),-7.53% (inactive),–
CN(CCc1cccs1)c1ncnc2ccc(-c3ccc4c(c3)OCO4)cc12,-11.1% (inactive),–
Cc1cccc(CNc2ccc(S(=O)(=O)Nc3nccs3)cc2)c1O,11.7% (inactive),–
O=C(CN1C(=O)N/C(=C\c2cccn2-c2cccc(C(=O)O)c2)C1=O)Nc1cccc(Cl)c1,-23.6% (inactive),–
COc1ccc(C2Nc3cccc(OC)c3C(=O)N2Cc2ccco2)cc1COc1c(C)cc(NC(C)=O)cc1C (stereo not given),2.5% (inactive),–
CCCCNc1nc(C)nc2c1nc(-c1ccccc1)n2CCCN1CCCCC1C (stereo not given),14.4% (inactive),–
Cc1ccc(-c2ccc(=O)n(CC(=O)NCCCN(C)C)n2)cc1,14.1% (inactive),–

SMILES,"activity change, negative = inhibition",Potency
Cc1cnc(-c2ccccc2C(C)C)nc1NCc1ccc(-c2ccc(F)nc2)cc1,5.29% (inactive),–
CC(=O)c1ccc(N2CCN(S(=O)(=O)c3ccc4c(c3)oc(=O)n4C)CC2)cc1,-27.1% (inactive),–
CCCn1c(C)nc2c(N(CCN(CC)CC)CCN(CC)CC)nc(C)nc21,14.2% (inactive),–
NC(=O)C1CCN(c2nc(-c3cccc(N)c3)cs2)CC1,0.86% (inactive),–
O=C1CCCC2=C1C(c1[nH]ncc1Cl)N=C(Nc1nc3cc(F)ccc3o1)N2 (stereo not given),1.07% (inactive),–
O=C(/C=C/c1ccccc1Br)NCCc1nc2ccccc2[nH]1,-3.38% (inactive),–
Cc1ccc(S(=O)(=O)Nc2cc(C(=O)Nc3nc(-c4ccccc4)cs3)ccn2)cc1,3.07% (inactive),–
Cc1cccc(C)c1-n1c(SCC(=O)Nc2ccc(F)cc2)nnc1-c1cccc([S+](=O)([O-])N2CCCC2)c1,4.73% (inactive),–
O=S(=O)(c1ccc2c(c1)OCCO2)N1CCN(S(=O)(=O)c2ccccc2F)CC1,4.92% (inactive),–
Cc1ccc(S(=O)(=O)Nc2cnccc2C(=O)Nc2ccc3ccccc3c2)cc1,1.07% (inactive),–
COc1ccc(C2=Nn3c(nnc3-c3ccc(OC)c(OC)c3)SC2)cc1OC,13.9% (inactive),–
NC(=O)C1CCN(c2nc(-c3cccc(C(F)(F)F)c3)cs2)CC1,-1.1% (inactive),–
CCCc1cc(C)n(C)c(=O)c1CN(C)C(=O)c1cc(-c2ccc(N3CCN(C(C)C)CC3)nc2)cc2c1cnn2C(C)C,6.43% (inactive),–
CC(C)(NC(=O)Nc1ccccc1Cl)C(=O)N1CCC(C(=O)O)CC1,18.2% (inactive),–
CC1=CC2/C=C(\C)CCC(O)C/C=C/C(=O)OC23C(=O)NC(CC(C)C)C3C1C (stereo not given),6.29% [at 28 µM] (inactive),–
Cc1ccc([S+](=O)([O-])n2cc(-c3ccc(-c4ccccc4)cc3)c3ccccc32)cc1,9.95% (inactive),–
COC1C=C([C@@H]2CC=C3[C@@]4(C)C(CC[C@]32C)[C@@]2(C)C=CC(=O)C(C)(C)C2C[C@H]4OC(C)=O)C(=O)O1 (stereo not given in full),-19.7% [at 28 µM] (inactive),–
CCOC(=O)C1CCN(C(=O)C(C)(C)NC(=O)Nc2ccc(Cl)cc2Cl)CC1,-12.3% (inactive),–
CCOC(=O)c1nc(NCc2ccccc2)sc1C,1.32% (inactive),–
COc1ccc(C(=O)Nc2nc(-c3ccccc3)cs2)c(OC)c1,1.72% (inactive),–

# Target: Retinaldehyde dehydrogenase 3 (Homo sapiens) (UniProt P47895)
# Assay: qHTS for Inhibitors of the Aldehyde Dehydrogenase Family (ALDH1A3) Primary screen (AID 2061315);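 also: plate controls were DMSO vehicle for no effect and reference inhibitor for full effect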
# Details: ALDH inhibition qHTS; series mostly up to 56 µM; activity change, negative = inhibition: at the top concentration
SMILES,"activity change, negative = inhibition",Potency
CC(C)Nc1oc(-c2cccc3ccccc23)nc1C#N,-10.6% (inactive),–
O=C(OCC#CCSc1nnc(-c2ccc3ccccc3c2)o1)c1ccc(F)c(F)c1,22% (inactive),–
C=C1[C@H]2CC[C@H](C(=O)O)[C@@]23CC[C@H](C3)C1(C)C,13.4% (inactive),–
CCCc1cc(=O)c2ccccc2n1C,-7.39% (inactive),–
CC(C)N1Cc2ccc(Nc3nn4c(=O)c5ccccc5nc4s3)cc2C1,7.29% (inactive),–
FC(F)(F)c1ccccc1-c1nc(NCC#Cc2cccnc2)c2ccccc2n1,–,inactive
Cc1cc(C)cc(N2CCN(C(=S)Nc3cc(C)cc(C)n3)CC2)c1,11.7% (inactive),–
FC(F)(F)c1ccc(CSc2nc3ncc(Br)cc3[nH]2)cc1,-3.14% (inactive),–
COc1ccc(-c2nnc3n2N=C(c2ccccc2OC)CS3)cc1OC,2.89% (inactive),–
Cc1cc(NC(=O)Nc2cccc(-c3ccncc3)n2)ccc1Br,23.2% (inactive),–
CN(Cc1cccs1)c1ncnc2ccc(-c3ccc4c(c3)OCO4)cc12,-4.63% (inactive),–
COC(=O)c1ccc(O)c2ncc(-c3ccc(C(=O)N4CCN(C)CC4)cc3)cc12,-10.6% (inactive),–
Fc1cc(F)cc(Nc2nc(Cl)nc(NC3CCCC3)n2)c1,0.465% (inactive),–
CCCCC1CCC(C(=O)Nc2ccc(S(=O)(=O)Nc3cc(C)on3)cc2)CC1 (stereo not given),8.32% (inactive),–
CN(CCc1cccs1)c1ncnc2ccc(-c3ccc4c(c3)OCO4)cc12,1.93% (inactive),–
Cc1cccc(CNc2ccc(S(=O)(=O)Nc3nccs3)cc2)c1O,1.6% (inactive),–
O=C(CN1C(=O)N/C(=C\c2cccn2-c2cccc(C(=O)O)c2)C1=O)Nc1cccc(Cl)c1,2.79% (inactive),–
COc1ccc(C2Nc3cccc(OC)c3C(=O)N2Cc2ccco2)cc1COc1c(C)cc(NC(C)=O)cc1C (stereo not given),-15.7% (inactive),–
CCCCNc1nc(C)nc2c1nc(-c1ccccc1)n2CCCN1CCCCC1C (stereo not given),-9.06% (inactive),–
Cc1ccc(-c2ccc(=O)n(CC(=O)NCCCN(C)C)n2)cc1,-3.3% (inactive),–

SMILES,"activity change, negative = inhibition",Potency
Cc1cnc(-c2ccccc2C(C)C)nc1NCc1ccc(-c2ccc(F)nc2)cc1,2.89% (inactive),–
CC(=O)c1ccc(N2CCN(S(=O)(=O)c3ccc4c(c3)oc(=O)n4C)CC2)cc1,5.43% (inactive),–
CCCn1c(C)nc2c(N(CCN(CC)CC)CCN(CC)CC)nc(C)nc21,9.71% (inactive),–
NC(=O)C1CCN(c2nc(-c3cccc(N)c3)cs2)CC1,-12% (inactive),–
O=C1CCCC2=C1C(c1[nH]ncc1Cl)N=C(Nc1nc3cc(F)ccc3o1)N2 (stereo not given),-6.51% (inactive),–
O=C(/C=C/c1ccccc1Br)NCCc1nc2ccccc2[nH]1,5.02% (inactive),–
Cc1ccc(S(=O)(=O)Nc2cc(C(=O)Nc3nc(-c4ccccc4)cs3)ccn2)cc1,8.68% (inactive),–
Cc1cccc(C)c1-n1c(SCC(=O)Nc2ccc(F)cc2)nnc1-c1cccc([S+](=O)([O-])N2CCCC2)c1,17.4% (inactive),–
O=S(=O)(c1ccc2c(c1)OCCO2)N1CCN(S(=O)(=O)c2ccccc2F)CC1,5.36% (inactive),–
Cc1ccc(S(=O)(=O)Nc2cnccc2C(=O)Nc2ccc3ccccc3c2)cc1,4.2% (inactive),–
COc1ccc(C2=Nn3c(nnc3-c3ccc(OC)c(OC)c3)SC2)cc1OC,2.47% (inactive),–
NC(=O)C1CCN(c2nc(-c3cccc(C(F)(F)F)c3)cs2)CC1,6.57% (inactive),–
CCCc1cc(C)n(C)c(=O)c1CN(C)C(=O)c1cc(-c2ccc(N3CCN(C(C)C)CC3)nc2)cc2c1cnn2C(C)C,2.14% (inactive),–
CC(C)(NC(=O)Nc1ccccc1Cl)C(=O)N1CCC(C(=O)O)CC1,1.93% (inactive),–
CC1=CC2/C=C(\C)CCC(O)C/C=C/C(=O)OC23C(=O)NC(CC(C)C)C3C1C (stereo not given),17.6% [at 28 µM] (inactive),–
Cc1ccc([S+](=O)([O-])n2cc(-c3ccc(-c4ccccc4)cc3)c3ccccc32)cc1,7.98% (inactive),–
COC1C=C([C@@H]2CC=C3[C@@]4(C)C(CC[C@]32C)[C@@]2(C)C=CC(=O)C(C)(C)C2C[C@H]4OC(C)=O)C(=O)O1 (stereo not given in full),16% [at 28 µM] (inactive),–
CCOC(=O)C1CCN(C(=O)C(C)(C)NC(=O)Nc2ccc(Cl)cc2Cl)CC1,-6.85% (inactive),–
CCOC(=O)c1nc(NCc2ccccc2)sc1C,1.78% (inactive),–
COc1ccc(C(=O)Nc2nc(-c3ccccc3)cs2)c(OC)c1,-1.82% (inactive),–

# Reference: PubChem BioAssay (NCATS)
